Measured values reported in PubChem BioAssay (NCI).
About 83,000 compounds went through this panel and 20% of them were active in at least one assay; those are over-represented in the sample as a whole.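 Cell lines were cultured in 96-well plates, exposed to a single compound concentration, and assessed for percent growth 48 hours later.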 Calls of active or inactive are those of the source. How the source made its calls: active means growth percent below 10; inactive means the rest.

What was measured:
Experiment in all cases: NCI-60 one-dose screen, 48 h (100 = growth as untreated, 0 = no growth, -100 = all killed)
Settings in all cases: 10 µM unless noted
SK-MEL-2 melanoma = test system: SK-MEL-2 melanoma
EKVX NSCLC = test system: EKVX NSCLC
SN12C renal = test system: SN12C renal
UO-31 renal = test system: UO-31 renal
TK-10 renal = test system: TK-10 renal
ACHN renal = test system: ACHN renal
CAKI-1 renal = test system: CAKI-1 renal
A498 renal = test system: A498 renal
MOLT-4 leukemia = test system: MOLT-4 leukemia
SR leukemia = test system: SR leukemia
RPMI-8226 leukemia = test system: RPMI-8226 leukemia
OVCAR-8 ovarian = test system: OVCAR-8 ovarian
OVCAR-5 ovarian = test system: OVCAR-5 ovarian
OVCAR-4 ovarian = test system: OVCAR-4 ovarian
SK-OV-3 ovarian = test system: SK-OV-3 ovarian
IGROV1 ovarian = test system: IGROV1 ovarian
OVCAR-3 ovarian = test system: OVCAR-3 ovarian
HS 578T breast = test system: HS 578T breast
NCI/ADR-RES ovarian = test system: NCI/ADR-RES ovarian
CCRF-CEM leukemia = test system: CCRF-CEM leukemia

Measured: growth

C[C@H]1c2[nH]c3ccccc3c2C[C@H]2C(=O)N(CCCCCCC(=O)NO)CC(=O)N21
inactive: SK-MEL-2 melanoma 76.3% | EKVX NSCLC 85.3% | SN12C renal 88.5% | UO-31 renal 83.3% | TK-10 renal 90.3% | ACHN renal 90.1% | CAKI-1 renal 87.8% | A498 renal 83.2% | MOLT-4 leukemia 52.3% | SR leukemia 30.8% | RPMI-8226 leukemia 73.8% | OVCAR-8 ovarian 64.5% | OVCAR-5 ovarian 80.7% | OVCAR-4 ovarian 97.1% | SK-OV-3 ovarian 101% | IGROV1 ovarian 93% | OVCAR-3 ovarian 79.9% | HS 578T breast 66.7% | NCI/ADR-RES ovarian 106%

Nc1nc(N)c2c(n1)NC(c1ccc(Cl)cc1)CC(c1ccc(Nc3nc(NCCO)nc(N4CCOCC4)n3)cc1)=N2 (configuration not stated)
inactive: SK-MEL-2 melanoma 88.2% | EKVX NSCLC 89.8% | SN12C renal 82.1% | UO-31 renal 84.4% | TK-10 renal 103% | ACHN renal 93.7% | CAKI-1 renal 97.2% | A498 renal 90.6% | CCRF-CEM leukemia 48.2% | MOLT-4 leukemia 45.5% | RPMI-8226 leukemia 38.9% | OVCAR-8 ovarian 72% | OVCAR-5 ovarian 96.7% | OVCAR-4 ovarian 93.8% | SK-OV-3 ovarian 103% | IGROV1 ovarian 78.8% | OVCAR-3 ovarian 73.2% | HS 578T breast 65.9% | NCI/ADR-RES ovarian 97.3%

O=C(Cn1cc(-c2ccccc2)nn1)Nc1nc(-c2ccc(Cl)cc2)cs1
inactive: SK-MEL-2 melanoma 103% | EKVX NSCLC 98% | SN12C renal 96.2% | UO-31 renal 91% | TK-10 renal 76.1% | ACHN renal 112% | CAKI-1 renal 107% | A498 renal 80.7% | CCRF-CEM leukemia 103% | MOLT-4 leukemia 97.8% | RPMI-8226 leukemia 99.3% | OVCAR-8 ovarian 101% | OVCAR-5 ovarian 104% | OVCAR-4 ovarian 92.7% | SK-OV-3 ovarian 94.7% | IGROV1 ovarian 108% | OVCAR-3 ovarian 123% | HS 578T breast 106% | NCI/ADR-RES ovarian 102%

COc1cc(-c2nn(C(C)(C)C)cc2-c2ccnc(NCCCNS(=O)(=O)c3ccc(Cl)cc3)n2)ccc1Cl
inactive: SK-MEL-2 melanoma 82.5% | EKVX NSCLC 31.3% | SN12C renal 46% | UO-31 renal 32.7% | TK-10 renal 66.1% | ACHN renal 64.1% | CAKI-1 renal 17.7% | A498 renal 49.4% | MOLT-4 leukemia 31% | SR leukemia 37.7% | RPMI-8226 leukemia 66.1% | OVCAR-8 ovarian 73.3% | OVCAR-5 ovarian 79.5% | OVCAR-4 ovarian 39.2% | SK-OV-3 ovarian 93.9% | IGROV1 ovarian 50.8% | OVCAR-3 ovarian 73.5% | HS 578T breast 70.5% | NCI/ADR-RES ovarian 67%

O=C(CSc1nnc(-c2ccc3nc(-c4ccccc4)[nH]c3c2)o1)Nc1ccc(C(=O)/C=C/c2ccccc2)cc1
inactive: SK-MEL-2 melanoma 103% | EKVX NSCLC 106% | SN12C renal 98% | UO-31 renal 87.4% | TK-10 renal 110% | ACHN renal 102% | CAKI-1 renal 103% | A498 renal 95.9% | MOLT-4 leukemia 93.2% | SR leukemia 111% | RPMI-8226 leukemia 94.3% | OVCAR-8 ovarian 100% | OVCAR-5 ovarian 118% | OVCAR-4 ovarian 100% | SK-OV-3 ovarian 109% | IGROV1 ovarian 95.8% | OVCAR-3 ovarian 116% | HS 578T breast 103% | NCI/ADR-RES ovarian 105%

CCOC(=O)c1c(N)c(C#N)cn1-c1cc(OC)c(OC)c(OC)c1
inactive: SK-MEL-2 melanoma 129% | EKVX NSCLC 96% | SN12C renal 101% | UO-31 renal 88.8% | TK-10 renal 99.5% | ACHN renal 101% | CAKI-1 renal 91.8% | A498 renal 93.7% | CCRF-CEM leukemia 107% | MOLT-4 leukemia 102% | RPMI-8226 leukemia 104% | OVCAR-8 ovarian 102% | OVCAR-5 ovarian 96% | OVCAR-4 ovarian 107% | SK-OV-3 ovarian 135% | IGROV1 ovarian 105% | OVCAR-3 ovarian 119% | HS 578T breast 99.5% | NCI/ADR-RES ovarian 110%

O=C(Nc1ccc2c(ccn2Cc2ccccn2)c1)c1ccnnc1
inactive: SK-MEL-2 melanoma 102% | EKVX NSCLC 75.6% | SN12C renal 70.2% | UO-31 renal 58.8% | TK-10 renal 60.2% | ACHN renal 97.3% | CAKI-1 renal 65.9% | A498 renal 56.8% | MOLT-4 leukemia 115% | SR leukemia 101% | RPMI-8226 leukemia 94.4% | OVCAR-8 ovarian 104% | OVCAR-5 ovarian 95% | OVCAR-4 ovarian 68.3% | SK-OV-3 ovarian 105% | IGROV1 ovarian 80.3% | OVCAR-3 ovarian 106% | HS 578T breast 102% | NCI/ADR-RES ovarian 114%

C#C[C@]1(O)CC[C@H]2[C@@H]3CC=C4c5sc(-c6ccc7c(c6)OCO7)nc5CC[C@]4(C)[C@H]3CC[C@@]21C
inactive: SK-MEL-2 melanoma 28.9% | EKVX NSCLC 34.5% | SN12C renal 22.3% | UO-31 renal 51.9% | TK-10 renal 13.3% | ACHN renal 13% | CAKI-1 renal 44.4% | A498 renal 48.8% | CCRF-CEM leukemia 30.6% | OVCAR-8 ovarian 30.2% | OVCAR-5 ovarian 36.3% | OVCAR-4 ovarian 34.9% | SK-OV-3 ovarian 52.3% | IGROV1 ovarian 34.8% | NCI/ADR-RES ovarian 39.2%
active: MOLT-4 leukemia 8.06% | RPMI-8226 leukemia -15.3% | OVCAR-3 ovarian -13.2% | HS 578T breast -9.35%
